Data from PubChem BioAssay.
For part of these data: Entries with a potency or affinity are not part of this list. The source made the active and inactive calls.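 The calls were made as follows, unless noted: active = compound raising the membrane signal above positive-control mean plus 3 SD in both repeats, and a primary screen hit; inactive = the rest.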

Experiments:
[1] = system: TRPC4 beta (transient receptor potential cation channel C4), mouse; experiment: activators of mouse TRPC4 channel, confirmation, cell-based, Fluo4 calcium, HEK293 TRPC4beta/mu-opioid, duplicates, 10 µM (AID 2426;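 active = fluorescence ratio normalized to control raised more than 50% in primary screen plus both repeat runs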;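 as to activation: percent rise of integrated ratio over buffer wells lacking compound which define 0%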); details: Fluo4 calcium fluorescence, at 10 µM; stronger effect = higher value
[2] = system: transient receptor potential cation channel C4 beta (TRPC4), mouse; experiment: activators of mouse TRPC4 channel, confirmation, cell-based, second round, Fluo4, HEK293 TRPC4beta/mu-opioid, 1 µM (AID 2461;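 active = primary screen active and over 50% activation in each of two duplicate runs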;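 as to activation: 0% = wells without test compound as baseline of integrated fluorescence ratio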); details: Fluo4 calcium fluorescence, at 1 µM; stronger effect = higher value
[3] = system: TRPC4 (transient receptor potential cation channel C4 beta), mouse; experiment: positive allosteric modulators of mouse TRPC4, confirmation, cell-based, second round, Fluo-4, HEK293 TRPC4beta/mu-opioid, 1 µM (AID 2554;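 active = primary screen hit whose fluorescence ratio, in both repeats, exceeds the weak agonist control mean by 3 SD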); details: DAMGO EC20, Fluo-4 calcium flux, at 1 µM; stronger effect = higher value
[4] = system: TRPC4 beta (transient receptor potential cation channel C4), mouse; experiment: positive allosteric modulators of mouse TRPC4, confirmation, cell-based, Fluo-4, HEK293 TRPC4beta/mu-opioid (AID 2555;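 active = primary screen hit whose calcium fluorescence ratio, in both repeats, exceeds the weak agonist control mean by 3 SD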); details: DAMGO EC20, Fluo-4 calcium flux, at 10 µM; stronger effect = higher value
[5] = target: Short transient receptor potential channel 4 (Mus musculus) (UniProt Q9QUQ5); experiment: inhibitors of mouse TRPC4 channel, confirmation, cell-based, Fluo4, HEK293 TRPC4beta/mu-opioid (AID 2636;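 active = calcium signal cut by more than 3 SD below the full-agonist control yet still positive, in both repeats and the earlier primary screen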); details: DAMGO, Fluo4 calcium flux, at 10 µM; stronger effect = higher value
[6] = target: Short transient receptor potential channel 4 (Mus musculus) (UniProt Q9QUQ5); experiment: inhibitors of mouse TRPC4 channel, confirmation, cell-based, second round, Fluo4, HEK293 TRPC4beta/mu-opioid, 1 µM (AID 2637;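 active = calcium signal ratio cut to more than 3 SD under the fully stimulated control mean yet still positive, in both repeats and the primary screen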); details: Fluo4 calcium flux, DAMGO, at 1 µM; stronger effect = higher value
[7] = target: Short transient receptor potential channel 4 (Mus musculus) (UniProt Q9QUQ5); experiment: TRPC4 positive allosteric modulators, dose response, cell-based, HEK293 TRPC4/mu-opioid, Fluo-4 calcium, EC20 DAMGO (AID 434941;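 active = earlier screen potentiator hit that boosts the TRPC4 ion channel at some dose, with a dose response; inactive = no potentiation, no dose response, or not a prior hit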;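 also: calcium entry triggered by an EC20 dose of DAMGO at the co-expressed mu-opioid receptor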)
[8] = target: Short transient receptor potential channel 4 (Mus musculus) (UniProt Q9QUQ5); experiment: mouse TRPC4 channel inhibitors, dose response, cell-based, HEK293 TRPC4/mu-opioid, Fluo-4 calcium (AID 434942;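 active = primary screen inhibitor hit that blocks the TRPC4 channel at some tested dose, yielding a dose curve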)
[9] = target: Short transient receptor potential channel 6 (Mus musculus) (UniProt Q61143); experiment: inhibition of mouse TRPC6 channel, confirmation, selectivity assay for TRPC4 inhibitor project, cell-based, HEK293, membrane potential dye, duplicate (AID 434948;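 active = active in primary screen and both duplicates, each dropping signal beyond three positive-control SD with fluorescence still positive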); details: HEK293 TRPC6, membrane potential dye fluorescence, at 10 µM, stimulated with maximal-effect acetylcholine; stronger effect = higher value
[10] = target: Short transient receptor potential channel 6 (Mus musculus) (UniProt Q61143); experiment: activation of mouse TRPC6 channel, confirmation, selectivity assay for TRPC4 activator project, cell-based, HEK293, membrane potential dye, duplicate (AID 434950;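 active = membrane potential signal rise above negative control mean plus 3 SD in both duplicates, also active in the earlier TRPC4 screen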;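 as to activation: 0% = buffer only wells and 100% = acetylcholine maximal-effect wells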); details: HEK293 TRPC6, membrane potential fluorescence, at 10 µM; stronger effect = higher value
[11] = target: Short transient receptor potential channel 6 (Mus musculus) (UniProt Q61143); experiment: TRPC6 potentiation by TRPC4 potentiator hits, confirmation, selectivity assay for TRPC4 potentiator project, HEK293 cells, membrane potential dye, duplicate (AID 434952); details: HEK293 TRPC6, membrane potential dye fluorescence, at 10 µM, maximal acetylcholine added after compound; stronger effect = higher value
[12] = target: Short transient receptor potential channel 4 (Mus musculus) (UniProt Q9QUQ5); experiment: calcium flux activators in TRPC4/5HT1a cells, counter-screen for TRPC4 activator project, cell-based, second counter screen, HEK293 TRPC4/5HT1a, Fluo-4 (AID 434977;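 active = calcium signal rise above buffer-control mean plus 5 SD in both duplicates, and also a hit in the primary screen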;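 as to activation: plate controls were assay buffer for no effect and maximal serotonin response for full effect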); details: Fluo-4 calcium flux, at 10 µM; stronger effect = higher value
[13] = calcium flux inhibitors in TRPC4/5HT1a cells, confirmation, counter-screen for TRPC4 inhibitor project, cell-based, second counter screen, HEK293 TRPC4/5HT1a, Fluo-4 (AID 434978;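 active = primary screen active whose calcium signal fell more than 3 SD beyond the full-serotonin control mean in both duplicate plates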;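 also: serotonin given first at submaximal then at maximal dose after compound preincubation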); details: Fluo-4 calcium flux, at 10 µM, serotonin added to trigger calcium flux; stronger effect = higher value
[14] = system: TRPC4 (mouse), co-expressed with 5HT1a in HEK293; experiment: calcium flux potentiators in TRPC4/5HT1a cells, confirmation, counter-screen for TRPC4 potentiator project, cell-based, second counter screen, HEK293 TRPC4/5HT1a, Fluo-4 (AID 434979;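 active = signal rise over 3 SD above mean of control wells given weak agonist, in both repeats and first screen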); details: Fluo-4 calcium flux, at 10 µM, serotonin added at its EC20 dose; stronger effect = higher value
[15] = calcium flux activation in mu-opioid HEK293 cells, confirmation, counter-screen for TRPC4 activator project, cell-based, HEK293 mu-opioid receptor line (AID 449723;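 active = hit in primary screen, with calcium signal over 5 SD above buffer well mean in both duplicates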;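 also: counter screen cells carry the mu-opioid receptor alone and lack TRPC4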); details: Fluo-4 calcium fluorescence, at 10 µM; stronger effect = higher value
[16] = calcium flux enhancement in mu-opioid HEK293 cells, confirmation, counter-screen for TRPC4 allosteric potentiator project, cell-based, HEK293 mu-opioid receptor line (AID 449724;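 active = calcium signal rise more than 3 SD above the low-dose agonist control mean, in both duplicate plates and the primary screen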); details: Fluo-4 calcium flux, at 10 µM, compound added before EC20 DAMGO stimulus; stronger effect = higher value

Chain of Short transient receptor potential channel 4 (Mus musculus) (Q9QUQ5 whole entry, looked up): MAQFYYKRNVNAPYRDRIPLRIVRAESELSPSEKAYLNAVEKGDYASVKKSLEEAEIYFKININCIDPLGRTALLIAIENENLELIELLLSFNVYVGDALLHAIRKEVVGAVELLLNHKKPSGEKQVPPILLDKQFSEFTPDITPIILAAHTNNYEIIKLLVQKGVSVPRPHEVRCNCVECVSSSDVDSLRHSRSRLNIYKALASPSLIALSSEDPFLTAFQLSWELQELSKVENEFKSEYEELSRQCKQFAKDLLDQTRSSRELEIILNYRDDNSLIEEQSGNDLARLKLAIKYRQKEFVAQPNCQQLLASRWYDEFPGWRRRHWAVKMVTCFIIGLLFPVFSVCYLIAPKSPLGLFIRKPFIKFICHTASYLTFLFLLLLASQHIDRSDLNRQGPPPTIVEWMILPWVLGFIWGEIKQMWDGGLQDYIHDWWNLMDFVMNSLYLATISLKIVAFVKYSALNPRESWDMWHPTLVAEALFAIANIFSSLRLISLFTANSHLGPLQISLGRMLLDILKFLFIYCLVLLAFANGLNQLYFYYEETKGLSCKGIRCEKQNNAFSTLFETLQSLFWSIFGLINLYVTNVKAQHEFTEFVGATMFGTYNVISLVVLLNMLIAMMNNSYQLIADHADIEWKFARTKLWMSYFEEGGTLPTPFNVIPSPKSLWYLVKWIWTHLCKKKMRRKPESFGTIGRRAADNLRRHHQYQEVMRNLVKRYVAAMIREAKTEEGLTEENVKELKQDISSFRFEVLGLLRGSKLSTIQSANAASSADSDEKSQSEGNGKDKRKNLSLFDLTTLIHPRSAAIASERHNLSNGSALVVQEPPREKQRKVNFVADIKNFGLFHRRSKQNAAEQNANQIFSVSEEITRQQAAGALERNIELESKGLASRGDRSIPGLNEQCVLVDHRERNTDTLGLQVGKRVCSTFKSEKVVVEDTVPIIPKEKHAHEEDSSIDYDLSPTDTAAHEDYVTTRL
Chain of Short transient receptor potential channel 6 (Mus musculus) (Q61143 whole entry, looked up): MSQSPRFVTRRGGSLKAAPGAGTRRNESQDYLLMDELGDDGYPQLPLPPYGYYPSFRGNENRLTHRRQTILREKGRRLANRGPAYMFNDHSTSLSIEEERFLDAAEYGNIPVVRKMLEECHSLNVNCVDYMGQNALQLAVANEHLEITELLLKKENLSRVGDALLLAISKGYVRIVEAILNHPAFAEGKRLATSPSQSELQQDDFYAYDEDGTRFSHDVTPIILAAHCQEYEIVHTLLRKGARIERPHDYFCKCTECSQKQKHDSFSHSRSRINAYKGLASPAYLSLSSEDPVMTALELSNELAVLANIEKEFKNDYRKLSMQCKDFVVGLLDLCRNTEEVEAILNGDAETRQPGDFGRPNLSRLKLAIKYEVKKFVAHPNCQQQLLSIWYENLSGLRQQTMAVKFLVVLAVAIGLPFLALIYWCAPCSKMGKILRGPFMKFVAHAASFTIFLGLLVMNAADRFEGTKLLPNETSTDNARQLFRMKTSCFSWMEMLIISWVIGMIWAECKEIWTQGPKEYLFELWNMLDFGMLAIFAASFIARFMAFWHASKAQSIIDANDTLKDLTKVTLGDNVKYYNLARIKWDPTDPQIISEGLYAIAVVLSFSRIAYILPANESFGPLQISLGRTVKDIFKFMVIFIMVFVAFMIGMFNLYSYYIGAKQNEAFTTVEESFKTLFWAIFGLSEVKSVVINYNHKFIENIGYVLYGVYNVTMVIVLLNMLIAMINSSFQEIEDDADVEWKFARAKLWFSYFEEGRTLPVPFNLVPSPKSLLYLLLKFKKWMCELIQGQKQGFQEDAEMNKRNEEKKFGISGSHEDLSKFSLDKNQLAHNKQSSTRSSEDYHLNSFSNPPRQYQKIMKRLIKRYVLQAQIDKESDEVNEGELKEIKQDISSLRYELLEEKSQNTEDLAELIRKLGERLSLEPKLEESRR

COc1cc2c(cc1OC)C(C)N(C(=O)C(NC(=O)c1ccccc1)C(C)C)CC2 (stereo not given)
inactive: outcome [2] | outcome [3] | outcome [4] | outcome [5] | outcome [6] | outcome [7] | outcome [8] | outcome [9] | outcome [11] | outcome [12] | outcome [13] | outcome [14] | outcome [15] | outcome [16]
active: activation [1] 130% | activation [10] 31%

NC(N)=NN=C1CCCCCCCCCCC1
inactive: outcome [2] | outcome [3] | outcome [4] | outcome [5] | outcome [6] | outcome [7] | outcome [8] | outcome [9] | outcome [11] | outcome [13] | outcome [14] | outcome [16]
active: activation [1] 95% | activation [10] 32.5% | activation [12] 32.2% | activation [15] 24.9%

Cc1ccccc1Cn1c(CN2CCc3ccccc3C2)nc2c1c(=O)n(C)c(=O)n2C
inactive: outcome [2] | outcome [5] | outcome [6] | outcome [7] | outcome [8] | outcome [9] | outcome [11] | outcome [12] | outcome [13] | outcome [15] | outcome [16]
active: activation [1] 163% | potentiation [3] 6% | potentiation [4] 46% | activation [10] 71% | potentiation [14] 88.5%

Cc1cc(CSC(=N)N)c(CSC(=N)N)cc1C
active: activation [1] 178% | activation [2] 67% | activation [12] 46%
inactive: outcome [3] | outcome [4] | outcome [5] | outcome [6] | outcome [7] | outcome [8] | outcome [9] | outcome [10] | outcome [11] | outcome [13] | outcome [14] | outcome [15] | outcome [16]

Cc1oc(-c2ccccc2Cl)nc1CS(=O)CC(=O)NCCCN1CC(C)CC(C)C1 (stereo not given)
active: activation [1] 78% | activation [2] 58% | activation [10] 31% | activation [12] 20.1%
inactive: outcome [3] | outcome [4] | outcome [5] | outcome [6] | outcome [7] | outcome [8] | outcome [9] | outcome [11] | outcome [13] | outcome [14] | outcome [15] | outcome [16]

COc1cc2ccccc2cc1C(=O)NCC(c1cccs1)N(C)C (stereo not given)
active: activation [1] 164% | activation [10] 59.5%
inactive: outcome [2] | outcome [3] | outcome [4] | outcome [5] | outcome [6] | outcome [7] | outcome [8] | outcome [9] | outcome [11] | outcome [12] | outcome [13] | outcome [14] | outcome [15] | outcome [16]

O=C(NCC(c1cccs1)N1CCOCC1)c1ccc(Cl)c([N+](=O)[O-])c1 (stereo not given)
active: activation [1] 135% | activation [12] 21.6%
inactive: outcome [2] | outcome [3] | outcome [4] | outcome [5] | outcome [6] | outcome [7] | outcome [8] | outcome [9] | outcome [10] | outcome [11] | outcome [13] | outcome [14] | outcome [15] | outcome [16]

COc1cc(OC)c(OC)cc1CCC(C)NCCC(c1ccccc1)c1ccccc1 (stereo not given)
inactive: outcome [2] | outcome [3] | outcome [4] | outcome [5] | outcome [6] | outcome [7] | outcome [8] | outcome [9] | outcome [11] | outcome [13] | outcome [14] | outcome [16]
active: activation [1] 106% | activation [10] 28% | activation [12] 66.8% | activation [15] 11.2%

CN(C)C(CNC(=O)c1cccc(S(=O)(=O)N(C)C)c1)c1ccccc1 (stereo not given)
inactive: outcome [2] | outcome [3] | outcome [4] | outcome [5] | outcome [6] | outcome [7] | outcome [8] | outcome [9] | outcome [11] | outcome [12] | outcome [13] | outcome [14] | outcome [15] | outcome [16]
active: activation [1] 84% | activation [10] 39.5%

COc1ccc(CN2CCC(n3nccc3NC(=O)CCc3ccccc3)CC2)c(C)c1C
inactive: outcome [2] | outcome [3] | outcome [4] | outcome [5] | outcome [6] | outcome [7] | outcome [8] | outcome [9] | outcome [11] | outcome [12] | outcome [13] | outcome [14] | outcome [15] | outcome [16]
active: activation [1] 68% | activation [10] 72%

COc1cccc(CN2CCNC(=O)C2CC(=O)N(C)CCc2ccccn2)c1 (stereo not given)
inactive: outcome [3] | outcome [4] | outcome [5] | outcome [6] | outcome [7] | outcome [8] | outcome [9] | outcome [10] | outcome [11] | outcome [13] | outcome [14] | outcome [15] | outcome [16]
active: activation [1] 186% | activation [2] 92% | activation [12] 39%

Cc1c(Cl)cccc1NC(=S)NCC(c1cccnc1)N(C)C (stereo not given)
active: activation [2] 103% | activation [10] 47.5%
inactive: outcome [1] | outcome [3] | outcome [4] | outcome [5] | outcome [6] | outcome [7] | outcome [8] | outcome [9] | outcome [11] | outcome [12] | outcome [13] | outcome [14] | outcome [15] | outcome [16]

CCCN(CCC)CCCNC(=O)CNC(=O)c1nn(-c2ccc(OC)cc2)c(=O)c2ccccc12
inactive: outcome [2] | outcome [3] | outcome [4] | outcome [5] | outcome [6] | outcome [7] | outcome [8] | outcome [9] | outcome [10] | outcome [11] | outcome [13] | outcome [14] | outcome [15] | outcome [16]
active: activation [1] 65% | activation [12] 24.9%

Cc1ccc(-n2cc(CNC(C)c3cnn(C)c3)c(-c3ccc(F)cc3)n2)cc1 (stereo not given)
inactive: outcome [3] | outcome [4] | outcome [5] | outcome [6] | outcome [7] | outcome [8] | outcome [9] | outcome [11] | outcome [13] | outcome [14] | outcome [15] | outcome [16]
active: activation [1] 232% | activation [2] 103% | activation [10] 33% | activation [12] 5.72%

CCCCN(CC)CCNC(=O)Cn1cc2c(n1)-c1c(oc(C(=O)N3CCCC3)c1C)CC2
active: activation [1] 65% | activation [10] 34% | activation [12] 18.6%
inactive: outcome [2] | outcome [3] | outcome [4] | outcome [5] | outcome [6] | outcome [7] | outcome [8] | outcome [9] | outcome [11] | outcome [13] | outcome [14] | outcome [15] | outcome [16]
